What all share (type): functional
Assay [1] has as its target Solute carrier family 2, facilitated glucose transporter member 1 (Homo sapiens) (UniProt P11166). The assay can be described thus: ST_JUDE_LEISH: Cytotoxicity at 2uM final concentration against transgenic Leishmania Mexicana promastigotes LmGLUT1 that are glucose transport deficient and complemented with the human glucose transporter GLUT1. Activity is measured by DNA content using SYBR green in vitro.

Assay [2] has as its target Hexose transporter 1 (Plasmodium falciparum) (UniProt O97467). The assay can be described thus: ST_JUDE_LEISH: Cytotoxicity at 2uM final concentration against transgenic Leishmania Mexicana promastigotes LmPfHT that are glucose transport deficient and complemented with the Plasmodium falciparum hexose transporter. Activity is measured by DNA content using SYBR green in vitro.

Assay [3] concerns the target Glucose transporter (Leishmania mexicana) (UniProt O61059). The assay can be described thus: ST_JUDE_LEISH: Cytotoxicity at 2uM final concentration against transgenic Leishmania Mexicana promastigotes LmGT2 that are glucose transport deficient and complemented with the L. Mexicana glucose transporter 2. Activity is measured by DNA content using SYBR green in vitro.

The structures appear in SMILES notation.

Solute carrier family 2, facilitated glucose transporter member 1 (Homo sapiens), sequence (P11166 whole entry): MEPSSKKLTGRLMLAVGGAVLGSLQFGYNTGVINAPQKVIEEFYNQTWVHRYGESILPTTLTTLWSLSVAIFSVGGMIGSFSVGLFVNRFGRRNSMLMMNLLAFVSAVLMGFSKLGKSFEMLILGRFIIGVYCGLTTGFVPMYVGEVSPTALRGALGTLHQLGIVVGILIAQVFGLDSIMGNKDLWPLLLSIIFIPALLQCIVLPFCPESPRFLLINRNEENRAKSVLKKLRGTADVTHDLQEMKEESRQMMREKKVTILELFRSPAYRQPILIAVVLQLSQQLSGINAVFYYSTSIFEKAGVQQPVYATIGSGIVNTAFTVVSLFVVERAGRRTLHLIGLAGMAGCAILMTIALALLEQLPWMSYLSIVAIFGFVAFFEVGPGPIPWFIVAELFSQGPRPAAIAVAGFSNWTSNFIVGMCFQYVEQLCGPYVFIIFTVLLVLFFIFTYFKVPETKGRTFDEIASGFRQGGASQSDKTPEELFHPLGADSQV

For `CC1(C)NC(N)=NC(=N)N1OCOc1ccc(Cl)cc1`, the inhibition (commonly the change of the read-out against control, counted positive when it falls) in assay [1] came out at 3.62%; in assay [2], 1.85%; in assay [3] it was 4.23%.
With `CCCOC(=O)C1=C(C)NC2=C(C(=O)CC(c3ccc(OC)c(OC)c3)C2)C1c1cccc(O)c1` (centres undefined), the values for the inhibition in assay [1], in assay [2] and in assay [3] were 8.78%, 9.73% and 8.46%, respectively.
Turning to `CCC(ON1C(N)=NC(N)=NC1(C)C)c1ccccc1` (centres undefined), the results for the inhibition in assay [1], in assay [2] and in assay [3] were -1.61%, -0.45% and -3.19%, respectively.
For `O=C(NC1CC1)c1ccc2cc(C(=O)N3Cc4ccccc4C(c4ccccc4)C3)ccc2c1` (centres undefined), in that order: 2.37%, -0.61% and -1.42%.
Turning to `Cc1nc(N)nc(N)c1-c1cc(Cl)c(N)c(Cl)c1`, the inhibition was -0.04% in assay [1], -0.43% in assay [2] and -1.52% in assay [3].
On the same counts, the results for `Cc1cccc(CNc2ncc(C)c(NCCC(=O)Nc3ccccc3)n2)c1` are 15.3%, 12.7% and 6.61%.
On the same counts, the results for `Nc1nc(N)c2c(ccc3nn(S(=O)(=O)N4CCCC4)cc32)n1` are 4.35%, 4.05% and 4.06%.
Turning to `CN(Cc1ccc(NC(=O)NC2CCN(C(=O)/C=C/c3ccc(Cl)c(Cl)c3)CC2)cc1)C1CCOCC1`, the inhibition in assay [1] is 1.63%; in assay [2], -3.08%; in assay [3] it was 3.44%.
On the same counts, the results for `Cc1cc(NC(=O)Nc2ccc3nccc(N4CCN(C)CC4)c3c2)ccc1Br` are -0.1%, 1.48% and 1.15%.
Take `O=C(Nc1ccc(F)cc1)c1nc2ccccc2nc1Cl`: the inhibition came out at 4.1% in assay [1], 3.68% in assay [2] and 4.22% in assay [3].
On the same counts, the results for `c1ccc(COc2ccc(COc3ccc(Cn4ccnc4)cc3)cc2)cc1` are 2.93%, 2.15% and 1.02%.
For `CC(C)c1ccc(CN2CCC(CNC(=O)c3cc(-c4ccccc4F)cs3)C2)cc1` (centres undefined), in that order: 4.5%, 4.88% and 8.4%.
Take `Cc1noc(C)c1S(=O)(=O)N(C)Cc1ccc(-c2ccc(Cl)cc2)o1`: the inhibition in assay [1] was 1.57%; in assay [2] it was 1.24%; in assay [3] it was -2.43%.

The values above are taken from ChEMBL document CHEMBL3433997, “St. Jude Leishmania screening dataset” (2016).
